Laboratory results reported in PubChem BioAssay AID1345083 (National Center for Advancing Translational Sciences (NCATS), 2018).
The campaign covered roughly 94,000 compounds. About 6,200 (6.6%) were called active. Another 31% or so got no clear call; they are omitted. This is one part of a sample in which actives are shown more often than they occur. Unmarked numbers belong to inactive results. Calls follow the shape of the dose curve; as a rule, active = well fitted inhibition curve with a large enough effect; inconclusive = small, poorly fitted or top-dose-only effect; inactive = flat fitted curve, though single readings scatter.
% is scaled to controls: 0 for no effect and ±100 for the full control effect; potency is read from the fitted curve at half-maximal effect.

Test: Cytotoxic Profiling in HEK 293 Cell Line of Diverse Libraries Using Quantitative High-Throughput Screening; also: nearly all actives have a fitted effect of over 60% in size
Details: HEK 293 viability, ATP luminescence (CellTiter-Glo), 48-72 h; series mostly up to 115 µM; activity change, negative = cytotoxicity: at the top concentration
In short: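 HEK 293 seeded at 250 cells/well receive compound via pintool. After 48 or 72 hr at 37 degree Celsius, 5% CO2 and 95% humidity, CellTiter-Glo is dispensed and luminescence read following 10 min at room temperature.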
For O=C(O)[C@@H]1CN(C(=O)CCCn2cncn2)C[C@H]1c1ccc2c(c1)OCO2, the “activity change, negative = cytotoxicity” value was 2.24%. With CCC(C(=O)Nc1ccc2c(c1)CN(Cc1cc(F)cc(F)c1)C(=O)CO2)c1ccccc1 (centres undefined) the Potency was 44.7 µM (active). In the case of CN(C)CC(O)COc1ccc(CN(C)C2CCSCC2)cc1 (centres undefined), the “activity change, negative = cytotoxicity” value is reported as 2.5%. For CC(C)S(=O)(=O)N1CCC(c2nnc3n2CCNC3)CC1, the “outcome” value was “inactive”. In the case of CN(C)CCNC(=O)C(C)(C)Oc1nn(Cc2cccc(Cl)c2)c2ccccc12, the Potency is reported as 31.6 µM (active). For CN1C(=O)CCC2(CNC(=O)C3CCC3)CCC=C12 (centres undefined), the “activity change, negative = cytotoxicity” value was -10.2%. With CCN1CCC(N2CC[C@H](CO)[C@H](N(C)C)C2)CC1 the “activity change, negative = cytotoxicity” value was -0.762%. For CC(C(=O)NC1CCCCC1)[C@@H]1CC[C@@]2(C)CC[C@H](N[S+](C)(=O)[O-])[C@@H](C)[C@@H]2[C@H]1O (some centres undefined), the “activity change, negative = cytotoxicity” value was -20.7% [at 172 µM]. With CN(C)C(=O)C1CN(C(=O)c2ccccc2Cl)CC12CCOCC2 (centres undefined) the “activity change, negative = cytotoxicity” value was -0.809%. In the case of CN1C[C@H](NCc2nccn2C)CCC[C@@H](C(=O)NC2CC2)CC1=O, the “activity change, negative = cytotoxicity” value is reported as -8.8% [at 172 µM]. In the case of COc1ccc(CCNC(=O)c2nnn3cc(-c4ccccc4)[nH]c(=O)c23)cc1OC, the “activity change, negative = cytotoxicity” value is reported as 1.64%. In the case of NC1CCCCN(C(=O)c2ccc3n[nH]nc3c2)C1 (centres undefined), the “activity change, negative = cytotoxicity” value is reported as -10.8%. In the case of O=C(C1CCOC1)N1CCC(N(Cc2ccccc2)C2CCOCC2)CC1 (centres undefined), the Potency is reported as 89.1 µM (active). For O=C1Cc2c(-c3ccc(CO)cc3)n[nH]c2CN1CC1CCOCC1, the “activity change, negative = cytotoxicity” value was -27.8% [at 172 µM]. With COCc1cc(=O)n(CC(=O)Nc2ccc(Cl)cc2)c(N2CCOCC2)n1 the “activity change, negative = cytotoxicity” value was -23.5%. With COc1ccccc1Nc1ccnc(N2CCC(C(=O)NCc3cccc(Cl)c3)CC2)n1 the Potency was 39.8 µM (active). In the case of O=C(NC1CC1)[C@@H]1C[C@H](Oc2ccccc2)CN1C(=O)CN1CCCCCC1, the “activity change, negative = cytotoxicity” value is reported as -5%. In the case of O=C(c1ccc2c(c1)[nH]c(=O)n2C1CCC(O)CC1)N1CCc2ccccc2C1 (centres undefined), the “activity change, negative = cytotoxicity” value is reported as -26%. With COc1cncc(-c2cccc(COc3ccc4c(cnn4CC[S+](C)(=O)[O-])c3)c2)c1 the Potency was 56.2 µM (active). For COc1ccc(-c2ccc(C(=O)NCc3ccccc3Cl)cc2)nn1, the “activity change, negative = cytotoxicity” value was -9.88% [at 172 µM]. For O=C(Cn1nc(-c2ccco2)ccc1=O)NC1CCCc2c1[nH]c1c(Cl)cccc21 (centres undefined), the “activity change, negative = cytotoxicity” value was 1.59%. For CC[C@H]1CN(C(=O)c2cccnc2)CC[C@H]1CC(=O)NCc1cccnc1, the “activity change, negative = cytotoxicity” value was -7.23% [at 172 µM]. In the case of Cc1ccc(OCC(=O)NCc2cccnc2N2CCOCC2)cc1, the “activity change, negative = cytotoxicity” value is reported as -16.7%. For OCc1cccc(-c2cc(C3=CCOCC3)c3cncn3c2)c1, the “activity change, negative = cytotoxicity” value was -21.3% [at 172 µM]. With O=C(c1cn2cc(-c3cccnc3)sc2n1)N1CCCCC1 the “activity change, negative = cytotoxicity” value was -5.61%. For Cc1ccc(C(=O)N2CCC(c3n[nH]c(=O)n3-c3ccccc3)CC2)cc1F, the “activity change, negative = cytotoxicity” value was 2.52%. With CCOC(=O)C1=C(C)NC(=O)NC1c1ccccc1 (centres undefined) the “activity change, negative = cytotoxicity” value was -2.03%. For CNC(=O)[C@@H]1CN(C(=O)c2ccc(F)c(Cl)c2)C[C@H]1CO, the “activity change, negative = cytotoxicity” value was -13.9%. For COc1ccc(C(=O)N2CCN(Cc3ccccc3-c3ccc(C)c(Cl)c3)CC2)cc1, the “activity change, negative = cytotoxicity” value was -17.7%. With O=C(N1CCCC1c1nc(CCOCC2CC2)no1)C1(c2ccccc2)CC1 (centres undefined) the “outcome” value was “inactive”. For O=c1n(Cc2ccc(F)cc2)nc2n1CCCCC2, the “activity change, negative = cytotoxicity” value was 13.5%. In the case of CC(C)N1Cc2cc(C(=O)Nc3cccc4c3CCCC4)sc2C1, the Potency is reported as 28.2 µM (active). For CN1C[C@@H](NC(=O)CC(C)(C)C)C[C@H]1c1nc(Cc2ccccc2)no1, the “activity change, negative = cytotoxicity” value was -26.1% [at 172 µM]. With CS(=O)(=O)N1C[C@H]2CCN(C(=O)c3ccncc3F)C[C@H]21 the “activity change, negative = cytotoxicity” value was 2.85%. With CNC(=O)C1CCCCN1Cc1ccc(-c2cccs2)cc1 (centres undefined) the Potency was 28.2 µM (active). With Cn1nc(C2CCCN2C(=O)NC2CCCCC2)n(Cc2ccccc2)c1=O (centres undefined) the “outcome” value was “inactive”. For O=C1CCN(Cc2ccc3c(c2)CCO3)CCOCCN1, the “activity change, negative = cytotoxicity” value was 4.17%. With CN(CC1CCOC1)S(=O)(=O)c1ccccc1C(F)(F)F (centres undefined) the “activity change, negative = cytotoxicity” value was -3.67%. With O=C(c1cccc(N2CCNC2=O)c1)N1CC(=O)N(C2CCCCC2)CC(OCc2ccccc2)C1 (centres undefined) the “activity change, negative = cytotoxicity” value was 21.7%. For Cc1nc(CC(=O)N2C[C@@H](CN3CCCCCC3)[C@@H](CO)C2)cs1, the “activity change, negative = cytotoxicity” value was -2.94%. For CC1=C[C@@H](CNC(=O)C2CCCCC2)[C@H](C(C)C)C[C@H]1Cc1nc2ccc(F)cc2[nH]1, the Potency was 28.2 µM (active). In the case of COCCNC(=O)c1ccc(CC2CCNCC2)cc1, the “activity change, negative = cytotoxicity” value is reported as -45.9%. For COc1ccccc1CN1CCc2nc(C(C)C)nc(-c3ccc(O)cc3)c2C1, the “activity change, negative = cytotoxicity” value was -27.8%. For CN(Cc1ccccc1)Cc1cc(CC2(NCc3ccc(CO)o3)COC2)no1, the “activity change, negative = cytotoxicity” value was -11.7% [at 172 µM]. With CC(=O)N1CCC(NC[C@H]2O[C@H](Cc3cc(-c4cccc(O)c4)on3)CC[C@@H]2O)CC1 the “activity change, negative = cytotoxicity” value was -11.3% [at 172 µM]. In the case of C1CCC(COCCc2noc(C3CNC3)n2)C1, the Potency is reported as 6.31 µM (active). In the case of COc1ccc(-c2cc(N3CCCC(NC(=O)c4ccsc4)C3)n[nH]2)cc1 (centres undefined), the Potency is reported as 35.5 µM (active). With CCCCc1ccc(NC(=O)Cn2ccn3nc(-c4ccc(F)cc4)c(CO)c3c2=O)cc1 the “activity change, negative = cytotoxicity” value was -0.406%. With Cn1cc(CN2CCOC[C@H](Oc3ccc(S(C)(=O)=O)cc3)C2)c2ccccc21 the Potency was 50.1 µM (active). For CN(C)C[C@@H]1CN(Cc2ccccn2)C[C@H]1NC(=O)c1cc(Cl)ccc1F, the Potency was 44.7 µM (active). For COc1ccc(NC(=O)Cn2c(C)ccc(NS(=O)(=O)c3ccccc3)c2=O)cc1, the “activity change, negative = cytotoxicity” value was -11.2%. With O=C(NCCc1nc(-c2ccccc2)cs1)C1NCCc2[nH]cnc21 (centres undefined) the “activity change, negative = cytotoxicity” value was 1.73%. With CC(C)CN1CCOC[C@H](Oc2ccc(S(C)(=O)=O)cc2)C1 the “activity change, negative = cytotoxicity” value was -15.6% [at 172 µM]. For Cc1cnc(CCNC(=O)c2cn(C)cn2)n1C1CC1, the “outcome” value was “inactive”. For COc1cccc(C(=O)N2CCc3nc(C(C)C)nc(-c4ccc(Cl)cc4)c3C2)c1, the Potency was 89.1 µM (active). In the case of CCc1cc(=O)n(CC(=O)Nc2cccc(C(C)=O)c2)c(-c2ccccc2)n1, the Potency is reported as 25.1 µM (active). With CC(C)(C)c1nc(C(=O)N2CCOCC2)n2ccccc12 the “outcome” value was “inactive”. With COCc1nc(-c2ccc(NC(=O)Cn3nc4c(cc3=O)CCCC4)cc2)n[nH]1 the “activity change, negative = cytotoxicity” value was -7.47%. For Cc1cc2nc3n(c(=O)c2n1CC(=O)NC1CCCCC1)CCCC3, the “activity change, negative = cytotoxicity” value was 8.3%. With N#Cc1ccc(CN2CCCC3(COc4ccccc4[S+](=O)([O-])N3)C2)cc1 (centres undefined) the “activity change, negative = cytotoxicity” value was -25.4%. With C[S+](=O)([O-])N1CC2(Cc3ccccc31)CN(C(=O)C1CC1)C2 the “outcome” value was “inactive [at 172 µM]”. In the case of CC(=O)Nc1ccc(CN2CCn3c(nnc3-c3ccccc3)C2)cc1, the “activity change, negative = cytotoxicity” value is reported as -4.01%. In the case of Cc1ccc(N2CC(Cc3ccccc3)N(C(=O)c3ccnn3C)CC2=O)cc1 (centres undefined), the “activity change, negative = cytotoxicity” value is reported as -1.24%. In the case of COc1ccccc1-c1ccc(CN2CCC(NC(=O)c3ccc(Cl)nc3)C2)cc1 (centres undefined), the Potency is reported as 50.1 µM (active). For C[C@@H](NC(=O)c1cccnc1)c1c(-c2ccc(F)cc2)noc1C(=O)O, the “activity change, negative = cytotoxicity” value was 4.65% [at 172 µM]. With Cc1cc(=O)n(CC(=O)N2C[C@H](CO)C[C@H](CN(C)C)C2)nc1C the “activity change, negative = cytotoxicity” value was -2.93%. For Cn1nccc1CN1CCC(N2Cc3ccccc3C2=O)CC1, the “activity change, negative = cytotoxicity” value was 2.3%. With CS(=O)(=O)N1CCC(C2CCN(C(=O)Cc3cccs3)C2)CC1 (centres undefined) the “activity change, negative = cytotoxicity” value was -7.95%. With Cn1ncc2c(C(=O)Nc3cccc(C(F)(F)F)c3)cc(-c3cccc(C(F)(F)F)c3)nc21 the “outcome” value was “inactive”.
